Activity calls are given as the source filed them. Calls come from the whole dose curve.
The molecules below were run against Thyrotropin-releasing hormone receptor (Homo sapiens) (UniProt P34981) (assay: qHTS assay to identify small molecule agonists of the thyrotropin-releasing hormone receptor (TRHR) signaling pathway (AID 1346891;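 for activation: HEK293 cells expressing TRHR with calcium dye readout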)). Conditions: TRHR-HEK293 calcium fluorescence, agonist mode; series mostly up to 57.6 µM; activation: at the top concentration.
Chain of Thyrotropin-releasing hormone receptor (Homo sapiens) (P34981 whole entry, looked up): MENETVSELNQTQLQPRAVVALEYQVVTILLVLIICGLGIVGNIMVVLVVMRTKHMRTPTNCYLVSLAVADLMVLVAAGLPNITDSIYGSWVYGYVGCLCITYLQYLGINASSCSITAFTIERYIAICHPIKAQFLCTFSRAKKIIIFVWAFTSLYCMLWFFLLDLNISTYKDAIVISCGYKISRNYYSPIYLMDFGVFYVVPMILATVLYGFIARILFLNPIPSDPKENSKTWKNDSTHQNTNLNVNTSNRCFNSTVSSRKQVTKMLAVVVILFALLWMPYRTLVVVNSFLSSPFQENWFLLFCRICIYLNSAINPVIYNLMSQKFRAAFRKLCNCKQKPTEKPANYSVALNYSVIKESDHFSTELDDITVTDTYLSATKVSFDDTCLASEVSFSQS
Source text: National Center for Advancing Translational Sciences [NCATS] NIH Chemical Genomics Center [NCGC] U.S. Environmental Protection Agency [EPA] National Institutes of Environmental Health Sciences [NIEHS] National Toxicology Program [NTP] Assay overview: Thyrotropin-releasing hormone (TRH) receptor (TRHR) is a G-protein-coupled receptor which binds the tripeptide thyrotropin releasing hormone. TRHR is found in the brain and, when bound by TRH, acts (through phospholipase C) to increase intracellular inositol trisphosphate. It plays a crucial role in the anterior pituitary where it controls the synthesis and secretion of thyroid stimulating hormone and prolactin. The TRHR-Hek293 assay is a cell-based assay, and it has the potential to screen G protein-coupled receptors. A compound/drug can either activate (agonist) or suppress (antagonist) GPCRs that can be monitored by levels of intracellular calcium. Using this assay, the Tox21 10K compound library was screened to identify potential TRHR agonists.
Assay Protocol Summary: The TRHR-Hek293 cells were dispensed at 1500cells/4uL/well in 1536-well black-clear bottom plates using a Multidrop dispenser. After the assay plates were incubated at a 37 C/5% CO2 incubator for 18 hours, 4 uL of Dye-Loading Solution was added to each well. The plates were incubated at 37 C for 2 hours. For agonist mode, 23 nL of compounds dissolved in DMSO, positive controls or DMSO only was transferred to the assay plate by a pin tool. The fluorescence intensity in the plates was measured using FDSS 7000EX kinetic plate reader for 3 min at 1 sec intervals. Each test compound was measured at 15 concentrations and in triplicates.
% is set by controls: 0 for no effect and ±100 for the full control effect; potency is the fitted concentration of half-maximal effect.

Structure (SMILES) | activation | Potency
NCCCNCCCN | 0.078% (inactive) | –
CCOP(O)OCC | 0.331% (inactive) | –
CCCCC(CC)COP(=O)(Oc1ccccc1)Oc1ccccc1 (stereo not given) | 0.126% (inactive) | –
CN1C(=O)NC(=O)C(C)(C2=CCCCC2)C1=O (stereo not given) | -0.192% [at 26.5 µM] (inactive) | –
O=[N+]([O-])c1cc(C(F)(F)F)cc([N+](=O)[O-])c1Cl | -0.151% (inactive) | –
CC(=O)C(C)(C)C | 0.006% (inactive) | –
O=C(NC(=O)c1c(F)cccc1F)Nc1ccc(OC(F)(F)C(F)OC(F)(F)F)c(Cl)c1 (stereo not given) | -1.06% [at 26.5 µM] (inactive) | –
CNC(C)Cc1ccccc1OC (stereo not given) | -0.24% [at 26.5 µM] (inactive) | –
CCCN(CC1CC1)c1c([N+](=O)[O-])cc(C(F)(F)F)cc1[N+](=O)[O-] | 0.139% (inactive) | –
C=C(C#N)CCC#N | -0.263% (inactive) | –
O=C1NCN(c2ccccc2)C12CCN(CCCOc1ccc(F)cc1)CC2 | – | 6.01 µM (active)
CCc1ccc(C(=O)NN(C(=O)c2cc(C)cc(C)c2)C(C)(C)C)cc1 | -1.21% (inactive) | –
COP(=S)(Oc1cc(Cl)c(Br)cc1Cl)c1ccccc1 (stereo not given) | 0.574% (inactive) | –
Cc1ccccc1CCl | -0.351% (inactive) | –
O=C(NCc1cccnc1)Nc1ccc([N+](=O)[O-])cc1 | -0.11% (inactive) | –
C[C@@H]1CC[C@H]2[C@@H](C)C(=O)O[C@@H]3O[C@@]4(C)CC[C@@H]1[C@]32OO4 | -0.113% [at 26.5 µM] (inactive) | –
Sc1ccccc1Cl | -0.537% [at 26.5 µM] (inactive) | –
CCO[C@H]1O[C@@H]2OC3(C)CC[C@H]4[C@H](C)CC[C@@H]([C@H]1C)[C@@]24OO3 | 0.754% [at 26.5 µM] (inactive) | –
c1ccoc1 | -0.0603% (inactive) | –
C=CC(C)=O | -0.0824% (inactive) | –

Structure (SMILES) | activation | Potency
O=C1c2ccccc2C(=O)C1C(=O)C(c1ccccc1)c1ccccc1 | -0.136% [at 26.5 µM] (inactive) | –
CCOP(=O)(OCC)SCCSCC | – | inactive
CCCCCC[N+](=O)[O-] | -0.135% (inactive) | –
C=CC(=O)OC(C)(C)C | -0.198% (inactive) | –
O=C1C(Cl)C(CCl)CN1c1cccc(C(F)(F)F)c1 (stereo not given) | -0.192% (inactive) | –
CC(C)(C)C(O)C(Oc1ccc(Cl)cc1)n1cncn1 (stereo not given) | 2.96% (inactive) | –
CCCC(=O)Cl | -0.304% (inactive) | –
C[C@]12CC[C@H]3[C@@H](CCC4=CC(=O)CC[C@@H]43)[C@@H]1CC[C@@H]2OC(=O)CCC1CCCCC1 | 0.355% [at 26.5 µM] (inactive) | –
Nc1nc(N)nc(N)n1 | 0.229% (inactive) | –
C=CC(=O)OCCCCO | -0.0152% (inactive) | –
CCCC(Cn1cncn1)c1ccc(Cl)cc1Cl (stereo not given) | -0.448% (inactive) | –
CC1CC(CC2CCC(N)C(C)C2)CCC1N (stereo not given) | 0.0425% (inactive) | –
Clc1cc(C(Cl)(Cl)Cl)cnc1Cl | 0.0227% (inactive) | –
CCCCCCCCCCOC(=O)c1ccccc1C(=O)OCCCCCCCCCC | 0.0639% (inactive) | –
CC(C)(OO)c1ccccc1 | 0.119% (inactive) | –
CC(Cl)C(C)Cl (stereo not given) | -0.329% (inactive) | –
CCCCCCCCCC(=O)O[C@H]1CC[C@H]2[C@@H]3CCC4=CC(=O)CC[C@@H]4[C@H]3CC[C@]12C | -0.226% [at 26.5 µM] (inactive) | –
COC(=O)C(Cl)C(=O)OC | -0.0197% [at 26.5 µM] (inactive) | –
CCC(C)(NC(=O)c1cc(Cl)c(C)c(Cl)c1)C(=O)CCl (stereo not given) | -1.1% (inactive) | –
O=Cc1ccc2c(c1)OCO2 | -0.0165% (inactive) | –
